The full list was thinned out, with hits kept by preference.
HIV RNase H inh-1 – inhibitors of HIV-1 reverse transcriptase RNase H; RT-RNase H RNA/DNA duplex cleavage, fluorescence; inhibition, % at 10 µM; 1.9% of 65,000 active; in the data active = inhibition above about 50%
HIV RNase H inh-2 – confirmation of HIV-1 reverse transcriptase RNase H inhibitors; Recombinant RT RNase H, fluorescent RNA/DNA duplex cleavage; AID 651; shares compounds with HIV RNase H inh-1; inhibition, % at 10 µM; 39% of 1,000 active; in the data active = inhibition above about 48%; inconclusive = no clear call, values can overlap the other calls
* marks the source's active call; other numbers are inactive results; ? = inconclusive.

SMILES	HIV RNase H inh-1	others
COC(=O)CCSCc1cn2cc(Cl)ccc2n1	-12
NC(=O)c1ccccc1NS(=O)(=O)Cc1ccccc1	8
Cc1cc2n(n1)C(c1ccccc1Cl)Nc1ccccc1-2 (stereo not given)	-13
Cn1c(SCC(=O)NCc2ccccc2)nnc1C1CC1	-3
O=C(CNS(=O)(=O)c1cccs1)N1CCc2ccccc2C1	1
O=C(N1CCCC1)n1c(Cc2ccccc2)nc2ccccc21	-17
CCOC(=O)c1snc(-c2ccc(F)cc2)c1N	-8
Cc1ccccc1NC(=O)CN1C(=O)COc2ccc(Cl)cc21	-11
Cc1cc(C(=O)OCn2nnc3ccccc3c2=O)c(C)n1-c1ccccc1	-36
CC1=C(C(=O)N(C)C)C(c2cccc(Cl)c2)NC(=O)N1 (stereo not given)	-4
COc1ccc(C2c3c(-c4cc(Cl)c(C)cc4O)n[nH]c3C(=O)N2Cc2cccnc2)cc1OC (stereo not given)	6
CCOC(=O)/C(C(C)=O)=C1\OC(=O)c2ccccc21	-4
c1ccc(-n2nnc3c(N4CCOCC4)ncnc32)cc1	67*	HIV RNase H inh-2=15
COc1ccc(N2CSC3=C(C#N)C(c4cc(OC)c(OC)cc4OC)CC(=O)N3C2)c(OC)c1 (stereo not given)	86*	HIV RNase H inh-2=73*
Cc1nc(C)c(C(=O)Nc2nc3c(C)cccc3s2)o1	86*	HIV RNase H inh-2=68*
COc1ccc(NC(=O)C2=C(C)Nc3ncnn3C2c2ccccc2C(F)(F)F)c(OC)c1 (stereo not given)	6
Cc1oc2c(CN3CCCC3)c(O)ccc2c(=O)c1-c1ccc(Br)cc1	2
CCOc1cc(C2C(C#N)=C(N)SC(N)=C2C#N)ccc1OCCN1CCOCC1	87*	HIV RNase H inh-2=85*
CCOc1ccc2nc3c(cc2c1)CN(CCCO)C(=NCCOC)S3	3
CN(C(=O)c1cccnc1)c1nnc(-c2cnccn2)s1	-5
Cc1sc2nc(SCC(=O)NCc3ccco3)n(CCc3ccccc3)c(=O)c2c1C	82*	HIV RNase H inh-2=59*
c1ccc(Cn2ncc3ccccc32)cc1	-52
Cn1c(-c2ccc3c(c2)OCO3)cnc1NC(=O)CCC(=O)NCCc1ccccc1	84*	HIV RNase H inh-2=42
CCOC(=O)c1[nH]c(C)c(/C(O)=C2\C(=O)C(=O)N(CCCN(C)C)C2c2cccnc2)c1C (stereo not given)	-11
COc1cccc(-c2cc(C(=O)Nc3ccccc3SC)no2)c1	9
SMILES	HIV RNase H inh-1	others
N#Cc1ccc(Oc2cccnc2)cc1C#N	-16
CCCOC(=O)CSc1nc(N)c(C#N)c(CC)c1C#N	13
c1ccc2c(c1)ncn2Cc1nnc2sc(-c3ccc4c(c3)OCO4)nn12	69*	HIV RNase H inh-2=61*
O=c1c2cc3c(cc2[nH]c(=S)n1Cc1ccco1)OCO3	-8
CCn1c(Cc2ccccc2)nnc1SCC(=O)Nc1nc(C)c(C)s1	64*	HIV RNase H inh-2=12
CCOc1cc(NC(=O)C2CC2)c(OCC)cc1NC(=O)c1cccnc1	-2
Cc1csc(SCC(=O)c2cc(C)n(Cc3cccs3)c2C)n1	-75
CC1=C(C(=O)NCc2ccccn2)C2(CCC(C)CC2)OC1=O (stereo not given)	-5
O=c1cc(CN2CCN(C/C=C/c3ccccc3)CC2)c2cc(O)ccc2o1	0
Cc1c(NC(=O)Oc2ccccc2)sc(=S)n1C	59*	HIV RNase H inh-2=6
CS(=O)(=O)N(CC(=O)NC1CCCC1)c1ccc2c(c1)OCCO2	-16
CCCCCCC(=O)N(O)C1CC(=O)N(Cc2ccccc2)C1=O (stereo not given)	66*	HIV RNase H inh-2=32
CCN(CC)CCCN1C(=O)c2oc3ccccc3c(=O)c2C1c1cc(OC)ccc1OC (stereo not given)	3
CC(=O)c1cccc(NC(=O)CSc2nnc(-c3ccc(S(=O)(=O)N4CCCC4)cc3)o2)c1	21
COC(=O)c1cc(-c2ccc(OC)c(OC)c2)on1	-4
COCCN1C(=O)c2ccccc2C(C(=O)NCCCN2CCCC2=O)C1c1c[nH]c2ccccc12 (stereo not given)	-6
CCOC(=O)c1cc(-c2ccc(C)cc2)n(CCC(=O)NCCN(C)C)c1C	3
CCCn1c2c(c(O)c(C(=O)Nc3ncccc3C)c1=O)CCCC2	-10
COC(=O)c1ccc2c(c1)N(Cc1nc(-c3cccc(Cl)c3)oc1C)C(=O)C1CCCN21 (stereo not given)	20
CCOC(=O)N1CCC(NC(=O)CCc2c(C)nc3ncnn3c2C)CC1	1
CCCOC(=O)c1c(N)sc2c1CCC2	-22
CCc1c(C(=O)O)[nH]c2ccc(Br)cc12	-7
CCCC(=O)Nc1cc(OC)c(NC(=O)NC2CCCCC2)cc1OC	53*	HIV RNase H inh-2=8
Cc1cc(C)nc(N2CCCC(C(=O)NCCC3=CCCCC3)C2)n1 (stereo not given)	-6
c1ccc(CSc2nncn2-c2ccccn2)cc1	-5
SMILES	HIV RNase H inh-1	others
Cc1nnc(SCC(=O)Nc2nccs2)[nH]c1=O	-11
Cc1cc(O)c(-c2n[nH]c3c2C(c2cccc(O)c2)N(Cc2cccnc2)C3=O)cc1Cl (stereo not given)	9
COC(=O)c1[nH]c2cc(OC)ccc2c1N	-4
COc1ccc(-n2c(C)cc(C(=O)CSc3nn4c(=O)c(C(C)(C)C)nnc4s3)c2C)cc1	50*
CCN(CC)S(=O)(=O)c1ccc(-c2nnc(SCC(=O)N3CCOCC3)o2)cc1	-7
CC(C)(C)C(=O)Nc1ccccc1C(=O)NCc1ccco1	-2
COC(=O)c1cc2nc(-c3ccc(OC)cc3)cc(C(F)(F)F)n2n1	4
O=C(Cc1ccc(Br)cc1)N1CCCCCC1	-7
O=C(O)c1cc(-c2ccco2)nc2ccccc12	81*	HIV RNase H inh-2=31
COc1cccc(C(=O)Nc2ccccc2N2CCOCC2)c1	-10
COc1cccc(C2CC(=O)N3CN(c4cccc(Cl)c4C)CSC3=C2C#N)c1OC (stereo not given)	25
COc1ccccc1C1CC(c2ccc(C)cc2)Nc2ncnn21 (stereo not given)	1
COc1ccc(N2CCN(Cc3cc(=O)oc4cc5c(cc34)CCCC5)CC2)cc1	81*	HIV RNase H inh-2=63*
CC1=NC(C)Cc2ccccc21 (stereo not given)	-5
COc1ccc2[nH]c3nc(SCc4nnc(-c5ccc(C)cc5)o4)nnc3c2c1	60*	HIV RNase H inh-2=8
COC(=O)c1cccc(S(=O)(=O)N2CCN(c3nc4ccccc4s3)CC2)c1	-3
CCOc1ccc(NC(=O)CN(c2cc(C)cc(C)c2)S(=O)(=O)c2c(C)noc2C)cc1	-3
CCCC1C(C#N)=C(N)Oc2n[nH]c(C(C)(C)C)c21 (stereo not given)	-4
Cc1cccc(NC(=O)C(NS(=O)(=O)c2ccc3c(c2)CCC(=O)N3)c2ccccc2)n1 (stereo not given)	7
CCOC(=O)c1ccc2ncc(C(=O)OCC)c(NCc3ccco3)c2c1	4
COC(=O)C1=C(C(=O)c2ccccc2)C(c2cccs2)n2nnnc2N1 (stereo not given)	-1
COc1ccc(-c2nc(C#N)c(NC(C)c3ccccc3)o2)cc1OC (stereo not given)	-12
c1ccc(-c2nn3c(C4CCCCC4)nnc3s2)cc1	-6
C/C=C/CSc1nc2c(c(=O)[nH]c(=O)n2C)n1Cc1ccc(C)cc1	80*	HIV RNase H inh-2=72*
CC(C)C1C(C#N)=C(N)SC(N)=C1C#N	-8
O=C(NCc1ccccc1)c1cnc2n(c1=O)CCS2	0

High-throughput results from PubChem.
